“And” between values parts separate entries of the source, which are not always exact repeats. Equal values may be shown once. Results filed as inconclusive are left out. A call without a number means that no potency is given here. The source holds several records for some structures; these can differ, active in one and inactive in another. The source made the active and inactive calls. The call rests on the fitted dose curve; in most records, active means well fitted curve in the direction sought with a large enough effect in the repeat runs; inconclusive means weak or mixed curves; inactive means no such curve, though single readings can be large; an effect the other way counts as inactive or inconclusive.
System: not listed separately
Test: qHTS assay to identify aromatase inhibitors - cell viability counter screen (AID 743084);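 further: cells stimulated with testosterone during compound exposure; nearly all actives have a fitted effect of over 55% in size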
Conditions: MCF-7 aro ERE viability, CellTiter-Fluor, 24 h; series mostly up to 70.3 µM; activity change, negative = cytotoxicity: at the top concentration
Potency means the concentration at half of the fitted maximal effect.

Compound	Potency	activity change, negative = cytotoxicity
O=[N+]([O-])c1ccc(O)c([N+](=O)[O-])c1	54.7 µM (active)	–
c1ccc(P(c2ccccc2)c2ccccc2)cc1	inactive	–
CC(C)=CC1C(C(=O)OCc2coc(Cc3ccccc3)c2)C1(C)C (centres undefined)	inactive	–
O=[N+]([O-])c1c(Cl)c(Cl)c(Cl)c(Cl)c1Cl	–	-0.846% (inactive)
CC1(C)C(C=C(Cl)Cl)C1C(=O)OC(C#N)c1cccc(Oc2ccccc2)c1 (centres undefined)	inactive	–
ClC1C(Cl)C(Cl)C(Cl)C(Cl)C1Cl (centres undefined)	inactive	–
O=c1oc2ccccc2c(O)c1C(CC(O)c1ccc(-c2ccc(Br)cc2)cc1)c1ccccc1 (centres undefined)	inactive	–
CCCCCc1cc(O)cc(O)c1	inactive	–
CCOc1cc(Oc2ccc(C(F)(F)F)cc2Cl)ccc1[N+](=O)[O-]	inactive	–
Nc1ccc(-c2ccc(N)c(N)c2)cc1N	54.3 µM (active) and inactive	–
Brc1ccc(Oc2cc(Br)c(Br)cc2Br)c(Br)c1	inactive	–
CCC(CC)Nc1c([N+](=O)[O-])cc(C)c(C)c1[N+](=O)[O-]	inactive	–
CCCCN(CC)c1c([N+](=O)[O-])cc(C(F)(F)F)cc1[N+](=O)[O-]	inactive	–
Oc1ccc(-c2ccccc2)cc1	inactive	–
c1nc[nH]n1	inactive	–
CCC(C)c1cc([N+](=O)[O-])cc([N+](=O)[O-])c1O (centres undefined)	inactive and 27.3 µM (active)	–
Cc1c(COC(=O)[C@@H]2[C@H](/C=C(\Cl)C(F)(F)F)C2(C)C)cccc1-c1ccccc1	inactive	–
C#CCOS(=O)OC1CCCCC1Oc1ccc(C(C)(C)C)cc1 (centres undefined)	21.7 µM (active) and 6.86 µM (active)	–
Cc1cc(Cl)ccc1OCCCC(=O)O	inactive	–
O=C(CCl)c1ccccc1	inactive and 61.1 µM (active)	–
CCCCNC(=O)n1c(NC(=O)OC)nc2ccccc21	inactive	–
CCOC(=O)C(C)OC(=O)c1cc(Oc2ccc(C(F)(F)F)cc2Cl)ccc1[N+](=O)[O-] (centres undefined)	inactive	–
CCC(C)(c1ccc(O)cc1)c1ccc(O)cc1	–	-5.39% (inactive)
CC(C)(c1cc(Cl)c(O)c(Cl)c1)c1cc(Cl)c(O)c(Cl)c1	inactive	–
CCC(=O)O[C@H]1CC[C@H]2[C@@H]3CCC4=CC(=O)CC[C@]4(C)[C@H]3CC[C@]12C	–	-0.692% [at 32.5 µM] (inactive)
S=C1NCCN1	inactive	–
CC(C)C(=O)OCC(C)(C)C(OC(=O)C(C)C)C(C)C (centres undefined)	inactive	–
Oc1cc(Cl)ccc1Cl	inactive	–
CNC(=O)Oc1cccc2c1OC(C)(C)O2	inactive	–

Target: Aryl hydrocarbon receptor (Homo sapiens) (UniProt P35869)
Test: qHTS assay to identify small molecule that activate the aryl hydrocarbon receptor (AhR) signaling pathway (AID 743085); further: nearly all actives have a fitted effect of over 15% in size;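 on activation: HG2L7.5c1 human HepG2 liver cells with stably integrated DRE-driven firefly reporter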
Conditions: HepG2 AhR-luc (HG2L7.5c1), luciferase, 24 h; series mostly up to 70.3 µM; activation: at the top concentration
Summary of the method: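 Luminescence read-out: ONE-Glo reagent, 30 min at room temperature, in HG2L7.5c1 HepG2 reporter cells treated 24 h at 37C. Viability was measured beforehand by CellTiter-Fluor fluorescence after 30 min at 37C.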

Chain of Aryl hydrocarbon receptor (Homo sapiens) (P35869 whole entry, looked up): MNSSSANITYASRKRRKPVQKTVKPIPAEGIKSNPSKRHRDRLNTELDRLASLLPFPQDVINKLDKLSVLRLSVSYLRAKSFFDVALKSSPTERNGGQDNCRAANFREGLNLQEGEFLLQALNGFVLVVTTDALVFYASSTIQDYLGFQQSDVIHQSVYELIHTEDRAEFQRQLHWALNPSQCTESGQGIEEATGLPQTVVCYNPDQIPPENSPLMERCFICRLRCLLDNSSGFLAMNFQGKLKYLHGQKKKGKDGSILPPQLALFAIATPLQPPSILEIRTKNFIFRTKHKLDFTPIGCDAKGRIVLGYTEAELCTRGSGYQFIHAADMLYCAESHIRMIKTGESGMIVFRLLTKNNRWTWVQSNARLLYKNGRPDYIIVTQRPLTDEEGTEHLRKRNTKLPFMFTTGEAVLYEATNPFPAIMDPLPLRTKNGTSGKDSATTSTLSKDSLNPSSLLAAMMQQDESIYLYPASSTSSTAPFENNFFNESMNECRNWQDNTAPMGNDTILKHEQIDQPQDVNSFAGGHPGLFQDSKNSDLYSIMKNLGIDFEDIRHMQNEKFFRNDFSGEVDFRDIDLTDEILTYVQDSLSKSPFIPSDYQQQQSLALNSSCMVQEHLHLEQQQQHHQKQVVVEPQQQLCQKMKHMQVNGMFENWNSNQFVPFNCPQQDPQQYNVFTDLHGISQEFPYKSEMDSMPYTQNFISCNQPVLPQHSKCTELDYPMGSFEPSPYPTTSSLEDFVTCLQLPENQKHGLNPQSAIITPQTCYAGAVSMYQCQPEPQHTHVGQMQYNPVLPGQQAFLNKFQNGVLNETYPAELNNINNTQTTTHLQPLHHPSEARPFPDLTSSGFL

Compound	Potency	activation
O=[N+]([O-])c1ccc(O)c([N+](=O)[O-])c1	24.4 µM (active)	–
N[C@@H](Cc1ccc(N(CCCl)CCCl)cc1)C(=O)O	–	7.4% (inactive)
c1ccc(P(c2ccccc2)c2ccccc2)cc1	inactive	–
CC(C)=CC1C(C(=O)OCc2coc(Cc3ccccc3)c2)C1(C)C (centres undefined)	inactive	–
O=[N+]([O-])c1c(Cl)c(Cl)c(Cl)c(Cl)c1Cl	inactive	–
CC1(C)C(C=C(Cl)Cl)C1C(=O)OC(C#N)c1cccc(Oc2ccccc2)c1 (centres undefined)	–	-1.19% (inactive)
ClC1C(Cl)C(Cl)C(Cl)C(Cl)C1Cl (centres undefined)	inactive	–
O=c1oc2ccccc2c(O)c1C(CC(O)c1ccc(-c2ccc(Br)cc2)cc1)c1ccccc1 (centres undefined)	inactive	–
CCCCCc1cc(O)cc(O)c1	61.4 µM (active)	–
CCOc1cc(Oc2ccc(C(F)(F)F)cc2Cl)ccc1[N+](=O)[O-]	inactive	–
Nc1ccc(-c2ccc(N)c(N)c2)cc1N	484 nM (active) and 3.06 µM (active)	–
Brc1ccc(Oc2cc(Br)c(Br)cc2Br)c(Br)c1	–	1.17% (inactive)
CCC(CC)Nc1c([N+](=O)[O-])cc(C)c(C)c1[N+](=O)[O-]	inactive	–
CCCCN(CC)c1c([N+](=O)[O-])cc(C(F)(F)F)cc1[N+](=O)[O-]	inactive	–
Oc1ccc(-c2ccccc2)cc1	inactive	–
c1nc[nH]n1	–	-0.0868% (inactive)
CCC(C)c1cc([N+](=O)[O-])cc([N+](=O)[O-])c1O (centres undefined)	inactive	–
Cc1c(COC(=O)[C@@H]2[C@H](/C=C(\Cl)C(F)(F)F)C2(C)C)cccc1-c1ccccc1	inactive	–
C#CCOS(=O)OC1CCCCC1Oc1ccc(C(C)(C)C)cc1 (centres undefined)	inactive	–
Cc1cc(Cl)ccc1OCCCC(=O)O	–	-0.954% (inactive)
O=C(CCl)c1ccccc1	–	3.67% (inactive)
CCCCNC(=O)n1c(NC(=O)OC)nc2ccccc21	34.2 µM (active) and inactive	–
CCOC(=O)C(C)OC(=O)c1cc(Oc2ccc(C(F)(F)F)cc2Cl)ccc1[N+](=O)[O-] (centres undefined)	inactive	–
CCC(C)(c1ccc(O)cc1)c1ccc(O)cc1	–	4.34% (inactive)
CC(C)(c1cc(Cl)c(O)c(Cl)c1)c1cc(Cl)c(O)c(Cl)c1	–	4.89% (inactive)
CCC(=O)O[C@H]1CC[C@H]2[C@@H]3CCC4=CC(=O)CC[C@]4(C)[C@H]3CC[C@]12C	inactive	–
S=C1NCCN1	inactive	–
CC(C)C(=O)OCC(C)(C)C(OC(=O)C(C)C)C(C)C (centres undefined)	inactive	–
Oc1cc(Cl)ccc1Cl	inactive	–
CNC(=O)Oc1cccc2c1OC(C)(C)O2	inactive	–

Reference: PubChem BioAssay (Tox21)
